Experimental data from PubChem BioAssay AID2006 (Sanford-Burnham Center for Chemical Genomics, 2009).
Among all 290,000 compounds or so, about 1,000 (0.34%) were called active. No stated cut-off is given here; in the data, active means inhibition above about 50% (passing the limit was not always enough); inconclusive means no clear call, values can overlap the other calls. This excerpt belongs to a sample that is enriched for actives.

Target: SUMO-conjugating enzyme UBC9 (Homo sapiens) (UniProt P63279)
Assay: blockers of SAE1/SAE2–UBC9 SUMO transfer – biochemical, HTRF, uHTS, primary screen (AID 2006)
Settings: HTRF SUMOylation assay, SAE1/SAE2 + UBC9, in vitro, at 35 µM, stronger effect = higher value

SUMO-conjugating enzyme UBC9 (Homo sapiens), sequence (P63279 whole entry, looked up): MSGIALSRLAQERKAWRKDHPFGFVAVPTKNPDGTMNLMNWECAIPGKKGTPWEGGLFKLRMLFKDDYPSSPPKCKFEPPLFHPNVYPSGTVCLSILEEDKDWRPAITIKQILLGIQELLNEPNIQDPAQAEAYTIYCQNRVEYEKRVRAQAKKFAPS

Row | Structure (SMILES) | inhibition | inhibition (average of repeat tests)
1 | CN1CCN(c2ccc(S(=O)(=O)Nc3ccccc3)cc2[N+](=O)[O-])CC1 | 21.3% (inactive) | 
2 | COC(=O)c1ccc(CNC(=O)c2ccc3oc(C(C)C)nc3c2)cc1 | 9.1% (inactive) | 
3 | O=C1Nc2cc(C(=O)N3CCC(N4CCCCC4)CC3)ccc2S/C1=C\c1ccccc1 | 10.8% (inactive) | 
4 | CCCCCCNS(=O)(=O)c1ccccc1Br | 21.7% (inactive) | 
5 | Cc1cc(C)nc(N/N=C/c2c(CO)cnc(C)c2O)n1 | -3.1% (inactive) | 
6 | CC(C)(C)c1ccc(C(=O)NCCn2c(N)c(C#N)c3nc4ccccc4nc32)cc1 | 27.7% (inactive) | 
7 | CCCCCC(=O)Nc1ccc(-c2cn3cccnc3n2)cc1 | 50.5% (active) | 60.8%
8 | O=C(CCCN1C(=O)/C(=C/c2ccco2)SC1=S)Nc1ccccc1 | 23.1% (inactive) | 
9 | Cn1c(-c2ccco2)nc2cc3ccccc3cc21 | 44.7% (inactive) | 
10 | O=C(Nc1ccc(S(=O)(=O)Nc2nccs2)cc1)c1cc(-c2ccncc2)nc2ccccc12 | 50% (active) | 
11 | CC1(C(=O)NCCc2c[nH]c3ccccc23)C=CC2(CCCCC2)N1C(=O)c1ccccc1 (configuration not stated) | 0.3% (inactive) | 
12 | CC(C)[C@H](NC(=O)N1c2ccccc2NC(=O)[C@@H]1C(C)C)C(=O)N[C@H](C(=O)O)c1ccccc1 | 12.1% (inactive) | 
13 | C/C(=N/Nc1nc(-c2ccccc2)c(CC(=O)O)s1)c1ccccc1 | 7% (inactive) | 
14 | COc1ccc(CN2CCNC(=O)C2CC(=O)NCc2cn[nH]c2-c2ccccc2)c(F)c1 (configuration not stated) | -2.8% (inactive) | 
15 | CCCC(=O)Nc1cccc(-c2cn3ccsc3n2)c1 | -25.1% (inactive) | 
16 | COCCNC(=O)Nc1ccc2nc(-c3ccco3)c(-c3ccco3)nc2c1 | 95.3% (active) | 62.6%
17 | COC(=O)CNC(=O)c1cc(-c2ccncc2)nc2ccccc12 | 0.8% (inactive) | 
18 | CCCCNC(=O)N(O)C1N(/N=C/c2ccc(N(C)C)cc2)C(=S)SC1(C)C (configuration not stated) | 6.7% (inactive) | 
19 | O=C(CN1CCC(NC(=O)C2CC2)CC1)Nc1ccccc1[N+](=O)[O-] | 2.3% (inactive) | 
20 | CN(C)[C@@H]1C(=O)C(C(N)=O)=C(O)[C@@]2(O)C(=O)C3=C(O)c4c(O)ccc(Cl)c4[C@@H](O)[C@H]3C[C@@H]12 | 62.8% (active) | 
21 | CN1C(=O)/C(=C/c2ccco2)SC1=Nc1cccc(C(=O)O)c1 | 52.8% (active) | 
22 | O=c1[nH]c2c(c(=O)n1Cc1ccccc1)CCC2 | 14.7% (inactive) | 
23 | CSc1nnc(SCc2nc3sc(C(=O)O)c(C)c3c(=O)[nH]2)s1 | 50.2% (active) | 70.2%

Row | Structure (SMILES) | inhibition | inhibition (average of repeat tests)
24 | CC(=O)N1c2ccc(S(=O)(=O)N3CCCC(C(=O)Nc4cccc(F)c4)C3)cc2CC1C (configuration not stated) | 12.3% (inactive) | 
25 | CCOC(=O)c1c(-c2ccccc2)oc2cc(Br)c(O)c(C=O)c12 | -19% (inactive) | 
26 | COc1ccc2oc(=O)c(C(=O)NCc3ccccn3)cc2c1 | 31.2% (inactive) | 
27 | C=CCc1ccccc1OCC(O)CN1CCN(CCO)CC1 (configuration not stated) | 0.7% (inactive) | 
28 | CC1CCCCC1NC(=O)CO/N=C/c1ccc(OC(F)F)cc1 (configuration not stated) | -15.8% (inactive) | 
29 | CCC(CC)C(=O)Nc1ccc(S(=O)(=O)Nc2nccs2)cc1 | 14.7% (inactive) | 
30 | O=C(CC1NCCc2ccccc21)Nc1cccc(Cl)c1 (configuration not stated) | -5.3% (inactive) | 
31 | COC(=O)c1cccc(C(=O)N2CCC(CCC(=O)NCc3ccc(F)cc3)CC2)c1 | 7.8% (inactive) | 
32 | CC(C)[C@H](NC(=O)OCc1ccccc1)C(=O)OCc1ccccc1 | -16.4% (inactive) | 
33 | Cc1ccc(-c2nc(SCC(=O)Nc3ccccc3OC(F)F)c3c(C)c(C(=O)O)sc3n2)cc1 | 77.1% (active) | 
34 | Cc1cccc(C(=O)Nc2ccc(Oc3cnccn3)cc2)c1 | 10.4% (inactive) | 
35 | O=C(CCc1ccccc1)Nc1ccnn1C1CCN(Cc2ccc(OCCO)cc2)CC1 | 6.4% (inactive) | 
36 | Cc1sc2ncn(CC(=O)NCCN(C)C)c(=O)c2c1S(=O)(=O)N1CCC(C)CC1 | -5.2% (inactive) | 
37 | O=C(O)c1ccc(Cn2c(=S)[nH]c3cc(Cl)ccc3c2=O)cc1 | 1.5% (inactive) | 
38 | Cc1cc2nc3c(=O)n(Cc4ccccc4)c(=O)[nH]c3nc2cc1N | 51.4% (active) | 
39 | Cc1ccc(C)c(SCc2nc3sc(C(=O)O)c(C)c3c(=O)[nH]2)c1 | 9.1% (inactive) | 
40 | CCc1c(C)nc(N)n2c(SCC(=O)NC3CCCCC3)nnc12 | -11.4% (inactive) | 
41 | CC(=O)Nc1cc2ccc(OC(C)=O)cc2oc1=O | 43.7% (inactive) | 
42 | CC1CCCCN1C(=O)CCS(=O)(=O)Cc1ccccc1 (configuration not stated) | 18.6% (inactive) | 
43 | CC(O)c1ccc(OCCN(C)c2ccccn2)cc1 (configuration not stated) | 20.8% (inactive) | 
44 | Cc1cc(C(F)F)nn1CC(=O)NC1CCCCCC1 | 2.2% (inactive) | 
45 | O=C(NCc1ccccn1)c1ccc2nc(-c3ccco3)c(-c3ccco3)nc2c1 | 74.1% (active) | 
46 | COC(=O)C1=C(C)NC(=O)CC1c1ccccc1OC (configuration not stated) | 10.4% (inactive) | 

Row | Structure (SMILES) | inhibition | inhibition (average of repeat tests)
47 | CC(=O)N1CCN(CC(=O)Nc2ccc(C)c(F)c2)CC1 | 6% (inactive) | 
48 | O=[N+]([O-])c1cc(Cl)cc(/C=N/NC(=S)Nc2cc(S(=O)(=O)N3CCOCC3)ccc2Cl)c1O | 99.5% (active) | 
49 | O=C(NCc1ccccc1Cl)C1CCCN1S(=O)(=O)c1ccc(F)cc1 (configuration not stated) | 9.8% (inactive) | 
50 | CCCCCC(=O)Nc1ccc(S(=O)(=O)Nc2ccc(Cl)nn2)cc1 | 2.3% (inactive) | 
51 | COCCNC(=O)c1ccc2nc(Cc3ccc(OC)c(OC)c3)oc2c1 | 4.2% (inactive) | 
52 | O=S(=O)(c1ccc(Br)c2ccccc12)N1CCOCC1 | 2.6% (inactive) | 
53 | Cc1cc(/C=C2\SC(=O)N(C)C2=O)c(C)n1-c1cccc(C(=O)O)c1 | 0.8% (inactive) | 
54 | O=C(O)CCCn1cc(NC(=O)COc2cccc(Cl)c2)cn1 | 11.5% (inactive) | 
55 | O=C(NCCCn1ccnc1)C1CCCN(S(=O)(=O)c2cc(Cl)ccc2Cl)C1 (configuration not stated) | -5.4% (inactive) | 
56 | Cc1nn(C)c(Cl)c1CN1CCC(n2nccc2NC(=O)C2CCCC2)CC1 | 3.6% (inactive) | 
57 | Cc1[nH]c2c(C(=O)N3CCCC(CCC(=O)NCc4ccccc4F)C3)cccc2c1C (configuration not stated) | -0.7% (inactive) | 
58 | COc1cc(C2C(C(=O)Nc3ccc(F)cc3)=C(C)Nc3nc(CCCO)nn32)cc(OC)c1OC (configuration not stated) | 11.3% (inactive) | 
59 | COc1cc(NC(=O)c2cncc(-c3ccc(C#N)cc3)c2)cc(C(=O)Nc2cccc(C(F)(F)F)c2)c1 | 71.3% (active) | 53.1%
60 | Clc1ccccc1CSc1nnc(-c2ccco2)c(-c2ccco2)n1 | 35.9% (inactive) | 
61 | O=C(COC(=O)c1cccs1)Nc1ccccc1Cl | -14.2% (inactive) | 
62 | C/C(=C/c1ccccc1)C(=O)N1CCN(c2ccccc2)CC1 | 16.7% (inactive) | 
63 | COC(=O)c1cc(OCC(=O)NC2CCCc3ccccc32)cc(C(=O)OC)c1 (configuration not stated) | 11.7% (inactive) | 
64 | NS(=O)(=O)c1ccc(CNC(=O)c2cccc(Oc3ccccc3)c2)cc1 | -2.7% (inactive) | 
65 | COCCOC(=O)C1=C(C)Nc2nc(C)nn2C1c1ccccc1 (configuration not stated) | -5% (inactive) | 
66 | Oc1c(Cl)cc(Cl)c(Cl)c1Cc1c(O)c(Cl)cc(Cl)c1Cl | 71.9% (active) | 
67 | Cc1ccc(/C=C/C(=O)Nc2cc(S(=O)(=O)N3CCCCCC3)ccc2OCC(F)(F)F)o1 | 25.6% (inactive) | 
68 | CCc1ccc(-c2nc(SCC(=O)NC3CCCC3)n[nH]2)cc1 | -14.4% (inactive) | 
69 | O=C(Nc1ccc2nccnc2c1)c1ccco1 | 28.4% (inactive) | 

Row | Structure (SMILES) | inhibition | inhibition (average of repeat tests)
70 | O=[N+]([O-])/C=C/c1ccc2c(ccn2Cc2ccccc2)c1 | 19.7% (inactive) | 
71 | COc1ccc(N2CCN(C3CCCCC3NS(=O)(=O)c3ccccc3)CC2)cc1 (configuration not stated) | -12.9% (inactive) | 
72 | CN1CCC(=O)N([C@H](CO)Cc2ccccc2)CC1 | 13% (inactive) | 
73 | COc1c(O)ccc2c1CN1CCc3cc4c(cc3C1C2)OCO4 (configuration not stated) | 12.8% (inactive) | 
74 | Cc1ccc(NS(=O)(=O)c2ccc(-c3coc(C)n3)cc2)c(C)c1 | -8.6% (inactive) | 
75 | CNC(=S)N/N=C/c1ccc(OCc2ccccc2)c(Br)c1 | 11.3% (inactive) | 
76 | COc1cccc(-n2c(=S)sc3c(=O)n(-c4ccccc4C)c(SCC(=O)O)nc32)c1 | 6.2% (inactive) | 
77 | CCOC(=O)c1c(C)[nH]c2c1-c1ccccc1C(=O)C2=O | 86.9% (active) | 
78 | CCOC(=O)C1CCN(S(=O)(=O)c2ccc3c(c2)N(C)C(=O)CC(=O)N3C)CC1 | 10.1% (inactive) | 
79 | COc1ccc(Cc2n[nH]c(=S)n2NC(=O)Nc2ccc(C)cc2)cc1 | 68.1% (active) | 49.6%
80 | Cc1cccc(N(CC(=O)N=Nc2c(O)[nH]c3ccccc23)S(C)(=O)=O)c1C | -5.8% (inactive) | 
81 | Cc1cnc(C(=O)N2CCCC(N3CCN(c4ccccc4F)CC3)C2)cn1 (configuration not stated) | 5.2% (inactive) | 
82 | CCOCc1nnc(NC(=O)CCS(=O)(=O)Cc2ccccc2)s1 | 0.9% (inactive) | 
83 | O=C(/C=C/c1ccc(Cl)cc1)NCCCn1ccnc1 | 12.9% (inactive) | 
84 | O=c1oc2ccccc2cc1-c1csc(Nc2ccc(O)cc2)n1 | 7.7% (inactive) | 
85 | Brc1ccccc1C1Nc2cccc3cccc(c23)N1 | 69.7% (active) | 
86 | Cc1c(Cc2ccccc2)c(=O)oc2cc(OCC(N)=O)ccc12 | 3.3% (inactive) | 
87 | Cc1c(C)c2c(OCC(=O)N[C@@H](C(=O)O)c3ccccc3)cc3c(c2oc1=O)CCC(C)(C)O3 | 44% (inactive) | 
88 | COc1ccc(NC(=O)CN(C)CC(=O)Nc2cccc(C(F)(F)F)c2)cc1 | 0.2% (inactive) | 
89 | CCc1nccn1CCC(=O)N1CCCC(N2CCN(c3ccccc3F)CC2)C1 (configuration not stated) | 4.2% (inactive) | 
90 | Cc1ccc2nc(-c3ccncc3)cc(C(=O)Nc3ccc4c(c3)OCCO4)c2c1 | 23.4% (inactive) | 
91 | CN(C)S(=O)(=O)c1cccc(-c2nn(-c3ccccc3)cc2/C=C2\SC(=S)N(CC(=O)O)C2=O)c1 | 37.3% (inactive) | 
92 | CCOc1ccc(OCc2ccc(C(=O)N(C)c3ccccc3)o2)cc1 | 5% (inactive) | 
